Results taken from PubChem BioAssay (NCI).
The panel holds about 79,000 compounds, 15% with a hit somewhere; the sample as a whole holds those more often. Active and inactive are the calls of the source. No stated cut-off is given here; in the data, active means growth inhibition above about 70%; inactive means the rest.

Test: NCI Yeast Anticancer Drug Screen. Data for the bub3 strain (AID 167)
Details: S. cerevisiae bub3 mutant strain, at 50.0 µM, hits give high values
Description: Growth inhibition of yeast strains with defined genetic alterations is measured as a screen for potential anti-cancer activity. Selected strains with alterations in DNA damage repair or cell cycle control were exposed to compounds and growth inhibition was measured relative to vehicle treated controls. The strain used in this assay is bub3

Row | Structure (SMILES) | growth inhibition
1 | CN(C)c1ncnc2c1cnn2-c1ccccc1 | -0.25% (inactive)
2 | COc1nsc2ccc(C(C)C(N)=O)cc12 (stereo not given) | -2.25% (inactive)
3 | CC(CN(C)C)CN1c2ccccc2Sc2ccccc21 (stereo not given) | 5.65% (inactive)
4 | COc1ccc2[nH]cc(CN3CCC(CO)(c4ccccc4)CC3)c2c1 | 5.95% (inactive)
5 | Nc1ncnc2nc(N3CCN(CCO)CC3)[nH]c12 | -26.2% (inactive)
6 | Cc1ccc(C(O)(c2ccc(C)cc2)C2CCCCC2=C(c2ccccc2)c2ccccc2)cc1 (stereo not given) | -0.25% (inactive)
7 | CSCNC(=S)Nc1ccc(Cl)c(Cl)c1 | 53% (inactive)
8 | Cc1ncc(Cl)c2cc3ccccc3cc12 | -3.25% (inactive)
9 | [CH3][Sn]([CH3])([N](c1ccccn1)c1ccccn1)[N](c1ccccn1)c1ccccn1 | -1.65% (inactive)
10 | CCOC(=O)C(NC(C)=O)C(=O)OCC | -7.15% (inactive)
11 | COc1cc(C2OCCO2)ccc1O | 5.05% (inactive)
12 | O=C1/C(=C/c2ccccc2)CN(C(=O)/C=C/c2ccccc2)C/C1=C\c1ccccc1 | -11.6% (inactive)
13 | CC(N)CCC(=O)O (stereo not given) | -32.1% (inactive)
14 | Nc1cccc(S(=O)(=O)Nc2c(N)nc(SCC(=O)O)[nH]c2=O)c1 | 11.9% (inactive)
15 | OC(CC1CCCC(CC(O)c2ccccc2)N1CCc1ccccc1)c1ccccc1 (stereo not given) | 38.2% (inactive)
16 | CC(=O)CC(C)(C)N | 3.1% (inactive)
17 | C=CCSc1ncnc2nc[nH]c12 | -0.45% (inactive)
18 | CCOC(=O)/C=C1\CCC(C)n2c1nccc2=O (stereo not given) | 14.5% (inactive)
19 | COc1ccccc1C1CCCCC1SCC(=O)O (stereo not given) | 6.75% (inactive)
20 | CN(C)CC(O)CO (stereo not given) | 21.7% (inactive)

Row | Structure (SMILES) | growth inhibition
21 | Nc1nc(-c2ccccn2)cc(-c2cc(-c3ccccn3)nc(N)n2)n1 | -9.75% (inactive)
22 | c1ccc2c(c1)C1CCCCCC21N1CCOCC1 (stereo not given) | -30.4% (inactive)
23 | O=[N+]([O-])c1cc(C(F)(F)F)ccc1S(=O)(=O)c1ccccc1 | 14.1% (inactive)
24 | COc1cc(C=O)cc([N+](=O)[O-])c1O | -0.45% (inactive)
25 | C=C(C)COc1ccc(Nc2ccccc2)cc1 | 2.35% (inactive)
26 | CC/C(C)=C1\OC(=O)C(C)C(O)C(Cc2cccnc2)NC(=O)C(NC(=O)c2ncccc2O)C(C)OC1=O (stereo not given) | -3% (inactive)
27 | O=C1C2=C(Nc3cc(Cl)ccc3N2)OC1c1c[nH]c2ccc(COc3ccccc3)cc12 (stereo not given) | -15% (inactive)
28 | CCCC1(c2ccccc2)CNC(=O)NC1 | 3.25% (inactive)
29 | O=C(O)/C=C/C(=O)Nc1ccccc1NC(=O)/C=C/C(=O)O | 19.9% (inactive)
30 | CN(C)c1ccc(/C=C(\C#N)c2ccccc2Br)cc1 | 29.6% (inactive)
31 | CC(C)CCc1ccc2ccc3cccc4ccc1c2c34 | -0.85% (inactive)
32 | Cc1cc2c(c(C(N)=O)c1C)-c1cccc(Cl)c1C2=O | 1.35% (inactive)
33 | CCOP(C)(=O)/C(Cc1ccc(OC)c(OC)c1)=N\O (stereo not given) | 23% (inactive)
34 | Cc1cc2c(c(=O)o1)C(C)CC(c1c(O)cc(C)oc1=O)O2 (stereo not given) | 14.1% (inactive)
35 | Nc1c(Cl)ncnc1Cl | 19.7% (inactive)
36 | CC1=CC(=O)c2cccc(NC3=NCCO3)c21 | -2% (inactive)
37 | NC1=NC(c2ccccc2)N=C(Nc2ccccc2)N1 (stereo not given) | 15.2% (inactive)
38 | CC1=CC(=O)N(n2c(-c3ccccc3)n[nH]c2=O)C1=O | -13.2% (inactive)
39 | OCCCCCCO | 4.3% (inactive)
40 | O=S(NOCc1ccccc1)c1ccccc1 (stereo not given) | -6% (inactive)
